Results filed as inconclusive are left out. For some assays here: Measured potencies and affinities stand elsewhere. The source made the active and inactive calls.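 How the source made its calls, unless noted: active means thallium flux through the channel raised or lowered by more than 3 SD from vehicle-only wells, actives on both sides; inactive means the rest.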
Experiments:
[1] = blockers of polyQ-driven CASP3 activation – cell-based (AID 1583); details: polyglutamine-induced caspase-3 activation, cell assay; stronger effect = higher value;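 tested at 10 µM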
[2] = restoration of touch response, mutant HTT neurons – whole organism, C. elegans mechanosensory neurons, N-terminal huntingtin (AID 1599); details: C. elegans polyQ-huntingtin mechanosensory neurons, stronger effect = higher value
[3] = glutamate transport activators, MN-1 cells, MN-1 cell line (AID 1612); details: MN-1 motor neuron cells, stronger effect = higher value;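 further: tested at 1 µM final; 0% = mean of DMSO vehicle wells on each plate; positive means more glutamate uptake than control and negative means less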
[4] = GFP-Q80 aggregate reduction, neuronal-like cells, cell-based, NGF-treated PC12, GFPQ80 (AID 1614); details: PC12 NGF-treated GFP-polyQ80 inclusion reduction;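 further: lower means fewer inclusions and 0 means no inclusions at all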
[5] = 75Q-TubH aggregate inhibition, S. cerevisiae, yeast (AID 1616); details: S. cerevisiae 75Q-TubH polyglutamine aggregation suppression; stronger effect = higher value
[6] = modulation of C. elegans fzo-1 (AID 1259413; call rule not given here;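 further: fzo-1 mutant C. elegans worms in liquid wells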); details: C. elegans fzo-1 modulator screen, mean read-out; stronger effect = higher value
[7] = test system: F380Y; experiment: BK channel mutant inhibitors and activators – cell-based, U2OS BacMam, thallium flux, beta subunits, selectivity assay, profiling panel (AID 1259406); details: U2OS BacMam BK variants, at 30 µM;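 further: initial slope of Thallos dye fluorescence rise after thallium is added; log ratio against the mean of 0.3% DMSO vehicle wells on the same plate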
[8] = test system: F380Y/beta1; experiment: as above; details: U2OS BacMam BK variants, at 30 µM
[9] = test system: F380Y/beta2Delta; experiment: as above; details: U2OS BacMam BK variants, at 30 µM
[10] = test system: R275C; experiment: as above; details: U2OS BacMam BK variants, at 30 µM
[11] = test system: R275C/beta1; experiment: as above; details: U2OS BacMam BK variants, at 30 µM
[12] = test system: R275C/beta2Delta; experiment: as above; details: U2OS BacMam BK variants, at 30 µM
[13] = test system: R275C/Slo1WT/beta2; experiment: as above; details: U2OS BacMam BK variants, at 30 µM
[14] = compounds altering circadian rhythm period length – cell-based, LOPAC library, luminescence reporter (AID 2774; call rule not given here;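 further: values are relative to mean of DMSO wells on each plate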); details: circadian reporter cells, at 7 µM, actives lie on both sides
[15] = compounds altering Cy5-DNA-NS3h complex signal – biochemical, LOPAC1280, artefact control for HCV NS3 helicase inhibitor project (AID 687037; call rule not given here); details: Cy5-DNA-NS3h complex fluorescence interference counterscreen
[16] = test system: Aerobactin synthetase IucA (Klebsiella pneumoniae, hypervirulent); experiment: biochemical IucA inhibition screen of LOPAC library by absorbance (AID 1346212; call rule not given here;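 further: 100% = no compound wells and 0% = no enzyme wells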); details: IucA enzyme assay, absorbance (OD) readout; stronger effect = lower value;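 tested at 8 µM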
[17] = blockers of cellular phospholipid synthesis – cell-based, LOPAC library, screen 4, primary screen (AID 1347384; call rule not given here); details: animal cells, phospholipid biosynthesis inhibition screen; at 10 µM
[18] = test system: Hepatitis C virus NS3 helicase; experiment: blockers of NS3h binding to ssDNA – biochemical, fluorescence polarization, LOPAC1280 library, primary screen (AID 687035; in the data active means inhibition above about 37%); details: Purified HCV NS3 helicase, Cy5-dT15 ssDNA binding fluorescence polarization; stronger effect = higher value; concentration not given here
[19] = molecular target: ATP-dependent translocase ABCB1 (Homo sapiens) (UniProt P08183); experiment: P-glycoprotein substrate transport blockade – cell-based (AID 377; in the data active means fluorescence slope change above about 50%); details: MDR1-expressing cells, fluorescent substrate accumulation slope; stronger effect = higher value; concentration not given here
[20] = compounds altering viability of human ES cells (AID 493140; call rule not given here;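 further: cells exposed to compounds for four days before counting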); details: human embryonic stem cell survival screen; stronger effect = higher value

ATP-dependent translocase ABCB1 (Homo sapiens), sequence (P08183 whole entry, looked up): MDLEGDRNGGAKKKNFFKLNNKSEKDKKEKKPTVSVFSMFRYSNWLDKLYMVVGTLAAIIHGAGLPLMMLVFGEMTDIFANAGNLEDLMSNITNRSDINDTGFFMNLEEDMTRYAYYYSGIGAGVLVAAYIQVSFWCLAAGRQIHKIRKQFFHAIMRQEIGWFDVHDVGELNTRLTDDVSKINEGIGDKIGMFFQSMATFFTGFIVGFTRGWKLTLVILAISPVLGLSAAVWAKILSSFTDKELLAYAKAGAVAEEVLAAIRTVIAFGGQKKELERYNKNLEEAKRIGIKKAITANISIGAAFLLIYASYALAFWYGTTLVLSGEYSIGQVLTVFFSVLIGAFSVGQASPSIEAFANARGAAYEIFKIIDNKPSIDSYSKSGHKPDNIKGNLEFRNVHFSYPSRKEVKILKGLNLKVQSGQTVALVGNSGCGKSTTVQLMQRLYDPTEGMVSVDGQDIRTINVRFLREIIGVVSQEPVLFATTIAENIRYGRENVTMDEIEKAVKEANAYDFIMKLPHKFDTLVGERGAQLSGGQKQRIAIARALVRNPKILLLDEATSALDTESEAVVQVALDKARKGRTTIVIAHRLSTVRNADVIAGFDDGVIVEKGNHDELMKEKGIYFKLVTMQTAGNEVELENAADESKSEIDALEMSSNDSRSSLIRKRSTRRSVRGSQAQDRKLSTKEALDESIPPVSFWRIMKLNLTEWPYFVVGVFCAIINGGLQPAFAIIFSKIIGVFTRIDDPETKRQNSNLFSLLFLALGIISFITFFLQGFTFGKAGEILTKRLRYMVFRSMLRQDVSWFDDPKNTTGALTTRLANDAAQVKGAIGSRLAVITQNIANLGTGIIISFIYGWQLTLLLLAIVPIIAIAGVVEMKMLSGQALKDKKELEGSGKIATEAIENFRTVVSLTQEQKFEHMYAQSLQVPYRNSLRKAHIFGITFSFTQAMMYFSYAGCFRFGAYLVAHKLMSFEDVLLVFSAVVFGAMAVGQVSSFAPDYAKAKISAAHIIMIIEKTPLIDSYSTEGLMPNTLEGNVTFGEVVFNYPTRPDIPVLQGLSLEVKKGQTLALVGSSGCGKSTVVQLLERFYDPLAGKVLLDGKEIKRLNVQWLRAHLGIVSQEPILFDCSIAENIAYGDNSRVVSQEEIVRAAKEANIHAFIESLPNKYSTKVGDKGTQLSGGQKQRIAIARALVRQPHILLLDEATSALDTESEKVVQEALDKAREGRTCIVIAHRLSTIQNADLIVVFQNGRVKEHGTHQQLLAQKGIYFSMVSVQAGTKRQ

CC(=O)Nc1cc([As](=O)(O)O)ccc1O
-5.59%: glutamate uptake change [3]
2: inclusion score [4]
-3.61%: inhibition [1]
-5.17: rescue above control [2]
1.35: aggregation suppression score [5]

NC1=NC(=O)C(c2ccccc2)O1 (stereo not given)
active: log fold change Tl+ flux [13] 0.0857
inactive: mean signal [6] 245 | log fold change Tl+ flux [7] -0.012 | log fold change Tl+ flux [8] -0.0441 | log fold change Tl+ flux [9] -0.0196 | log fold change Tl+ flux [10] 0.00173 | log fold change Tl+ flux [11] 0.00542 | log fold change Tl+ flux [12] -0.00885

CC[C@@H](CO)NC(=O)[C@@H]1C=C2c3cccc4c3c(cn4C)C[C@H]2N(C)C1
inactive: period change [14] 0.11 h | fluorescence ratio (interference) [15] 1 | remaining activity [16] 112% | outcome [17]

O=C(O)C(Cl)Cl
inactive: mean signal [6] 259 | log fold change Tl+ flux [7] -0.0365 | log fold change Tl+ flux [8] -0.0051 | log fold change Tl+ flux [9] -0.00825 | log fold change Tl+ flux [10] -0.098 | log fold change Tl+ flux [11] 0.0188 | log fold change Tl+ flux [12] -0.00393 | log fold change Tl+ flux [13] -0.0385

C[N+]1(CCC(C(N)=O)(c2ccccc2)c2ccccc2)CCCCC1
inactive: mean signal [6] 231 | log fold change Tl+ flux [7] 0.00354 | log fold change Tl+ flux [8] -0.0163 | log fold change Tl+ flux [9] 0.00809 | log fold change Tl+ flux [10] -0.0159 | log fold change Tl+ flux [11] -0.0271 | log fold change Tl+ flux [12] -0.0181 | log fold change Tl+ flux [13] 0.0123

COc1ccc(C(=O)N2CCCC2=O)cc1
15.7%: inhibition [1]
1.16: aggregation suppression score [5]
2: inclusion score [4]
inactive: period change [14] -0.01 h | inhibition [18] -3% | fluorescence ratio (interference) [15] 0.9 | remaining activity [16] 122% | outcome [17]
5.51%: glutamate uptake change [3]
2.57: rescue above control [2]

C#CCN(C)[C@H](C)Cc1ccccc1
inactive: fluorescence slope change [19] -18.7% | survival [20] 12.8 | mean signal [6] 258 | log fold change Tl+ flux [7] 0.00891 | log fold change Tl+ flux [8] 0.0474 | log fold change Tl+ flux [9] -0.0258 | log fold change Tl+ flux [10] -0.00358 | log fold change Tl+ flux [11] 0.0188 | log fold change Tl+ flux [12] -0.0448 | log fold change Tl+ flux [13] -0.00101

CCOC(=O)c1cncn1C(C)c1ccccc1 (stereo not given)
inactive: survival [20] 6.08 | log fold change Tl+ flux [7] -0.00492 | log fold change Tl+ flux [8] 0.00176 | log fold change Tl+ flux [9] 0.0219 | log fold change Tl+ flux [10] -0.00746 | log fold change Tl+ flux [11] 0.0125 | log fold change Tl+ flux [12] 0.0301 | log fold change Tl+ flux [13] -0.0322

c1ccc2c(c1)OCC(C1=NCCN1)O2 (stereo not given)
inactive: period change [14] 0.1 h | survival [20] 1.58 | inhibition [18] -7% | fluorescence ratio (interference) [15] 0.9 | remaining activity [16] 109% | outcome [17]

CCCC(C)C1(CC)C(=O)N=C(S)NC1=O (stereo not given)
-8.64: rescue above control [2]
15.5%: glutamate uptake change [3]
0.929: aggregation suppression score [5]
15.2%: inhibition [1]
2: inclusion score [4]

NC(=O)OCCCc1ccccc1
inactive: mean signal [6] 256 | log fold change Tl+ flux [7] 0.0271 | log fold change Tl+ flux [8] 0.00909 | log fold change Tl+ flux [9] 0.0735 | log fold change Tl+ flux [10] -0.0501 | log fold change Tl+ flux [11] 0.00561 | log fold change Tl+ flux [12] 0.00928 | log fold change Tl+ flux [13] 0.0397

From PubChem BioAssay
